# Data: PubChem BioAssay (NCATS)
# Values joined by “and” are separate entries in the source; they are usually repeats but may differ in a detail not shown here. Equal entries are not always repeated. Results filed as inconclusive are left out. Entries that show only a call come without a potency. Some structures have more than one record in an assay (separate samples or runs), and their calls can disagree. Active and inactive are the calls of the source. Calls come from the whole dose curve; as a rule, active = well fitted curve in the direction sought with a large enough effect; inconclusive = small, poorly fitted or top-dose-only effect, or another doubt; inactive = no such curve, though single readings can be large; an effect the other way counts as inactive or inconclusive.
# Legend:
# [1] = target: Glutathione peroxidase 1 (Homo sapiens) (UniProt P07203); test: Primary qHTS Assay for Inhibitors of Recombinant Selenoprotein Glutathione Peroxidase 1 (GPX1) (AID 1845191); note: nearly all actives have a fitted effect of over 65% in size
# Method in brief: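 Recombinant GPX1 (10 nM final) was preincubated with compound for 30 min at room temperature, then reacted with 1 mM GSH, 0.5 mM CHP, 0.5 mM NADPH and 100 nM glutathione reductase; NADPH fluorescence (340/450 nm) was read at 0 and 15 min.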
# [2] = target: Phospholipid hydroperoxide glutathione peroxidase GPX4 (Homo sapiens) (UniProt P36969); test: Primary qHTS Assay for Inhibitors of Recombinant Selenoprotein Glutathione Peroxidase 4 (GPX4) (AID 1845192); note: nearly all actives have a fitted effect of over 65% in size; note: potency is the fitted concentration of half-maximal effect
# Method in brief: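 GR-coupled readout: 100 nM GR, 1 mM GSH, 0.5 mM NADPH; NADPH fluorescence (ex 340/em 450 nm) read at t=0 and after 15 min RT. GPX4 200 nM, preincubated 30 min with compound; substrate 0.5 mM CHP.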
# [3] = target: Luciferin 4-monooxygenase (Photinus pyralis) (UniProt P08659); test: Primary firefly luciferase (FLuc) qHTS assay for identification of artifact compounds. (AID 1845220); note: nearly all actives have a fitted effect of over 60% in size
# Method in brief: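 Reaction readout was CCD-imaged luminescence, taken 5 min after adding 10 nM purified firefly enzyme to compound-treated wells holding 10 uM luciferin and ATP in pH 7.6 buffer.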
# [4] = test system: Nanoluciferase (engineered Oplophorus gracilirostris luciferase); test: Primary Nanoluciferase (NLuc) qHTS assay for identification of artifact compounds. (AID 1845222);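 note: NLuc secreted into diluted conditioned medium of S16 cells; series mostly up to about 54 µM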
# Method in brief: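 Concentration-response data were obtained by luminescence after 5 min with Nano-Glo substrate at 1:100. The enzyme was diluted S16 NLuc-expressing cell medium, preincubated with compound for 15 min at RT. Curves were fitted with a 4-parameter Hill model.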
# [5] = Primary redox qHTS assay for identification of artifact compounds. (AID 1845223)
# Method in brief: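 Amplex Red (25 uM) and HRP (250 mU/mL) in HBSS, with compounds for 15 min, then 250 uM DTT for 30 min, room temperature, dark. Fluorescence 525/598 nm read; normalized to DMSO and 10 uM DA3003; Hill fit.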
# [6] = Quantitative High-Throughput drug screen in 47 multiple myeloma cell lines against the NCATS MIPE library collection: FR4_PLB cell viability assay (AID 1918924; note: nearly all actives have a fitted effect of over 35% in size; note: potency is the fitted concentration of half-maximal effect)
# Method in brief: (§1)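 Viability readout: CellTiter-Glo luminescence following 5 min room-temperature incubation with reagent. Prior exposure: 48 h, 37C, humidified 5% CO2, 500 cells per well.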
# [7] = Quantitative High-Throughput drug screen in 47 multiple myeloma cell lines against the NCATS MIPE library collection: Delta47_JCRB cell viability assay (AID 1918925; note: nearly all actives have a fitted effect of over 45% in size; note: potency is the fitted concentration of half-maximal effect)
# Method in brief: (§2)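 Steps: seed 500 cells per well; pin-transfer MIPE 4.0 library; incubate 48 h at 37C, 5% CO2, humidified; add CellTiter-Glo, 5 min room temperature; read luminescence.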
# [8] = Quantitative High-Throughput drug screen in 47 multiple myeloma cell lines against the NCATS MIPE library collection: EJM_DSMZ cell viability assay (AID 1918926; note: nearly all actives have a fitted effect of over 30% in size; note: potency is the fitted concentration of half-maximal effect)
# Method in brief: as §2
# [9] = Quantitative High-Throughput drug screen in 47 multiple myeloma cell lines against the NCATS MIPE library collection: AMO1_DSMZ cell viability assay (AID 1918927; note: nearly all actives have a fitted effect of over 30% in size; note: potency is the fitted concentration of half-maximal effect)
# Method in brief: as §2
# [10] = Quantitative High-Throughput drug screen in 47 multiple myeloma cell lines against the NCATS MIPE library collection: ARP1_JJKsccF8 cell viability assay (AID 1918928; note: nearly all actives have a fitted effect of over 40% in size; note: potency is the fitted concentration of half-maximal effect)
# Method in brief: (§3)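 Myeloma cells, 500 per well, were exposed to MIPE 4.0 drugs by pin transfer for 48 h at 37 °C, 5% CO2. Viability was read as ATP luminescence with CellTiter-Glo, normalised to DMSO-only (100%) and medium-only (0%) wells.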
# [11] = Quantitative High-Throughput drug screen in 47 multiple myeloma cell lines against the NCATS MIPE library collection: ARD_JJKsccE7 cell viability assay (AID 1918929)
# Method in brief: as §2
# [12] = Quantitative High-Throughput drug screen in 47 multiple myeloma cell lines against the NCATS MIPE library collection: Karpas620_DSMZ cell viability assay (AID 1918959); note: nearly all actives have a fitted effect of over 30% in size
# Method in brief: as §1
# [13] = Quantitative High-Throughput drug screen in 47 multiple myeloma cell lines against the NCATS MIPE library collection: KMM1_JCRB cell viability assay (AID 1918960); note: nearly all actives have a fitted effect of over 30% in size
# Method in brief: as §3
# [14] = Quantitative High-Throughput drug screen in 47 multiple myeloma cell lines against the NCATS MIPE library collection: KHM11_PLB cell viability assay (AID 1918962); note: nearly all actives have a fitted effect of over 35% in size; note: potency is the fitted concentration of half-maximal effect
# Method in brief: as §1
# [15] = Quantitative High-Throughput drug screen in 47 multiple myeloma cell lines against the NCATS MIPE library collection: JIM3_ECACC cell viability assay (AID 1918963; note: nearly all actives have a fitted effect of over 35% in size; note: potency is the fitted concentration of half-maximal effect)
# Method in brief: as §1
# [16] = Quantitative High-Throughput drug screen in 47 multiple myeloma cell lines against the NCATS MIPE library collection: INA6_PLB cell viability assay (AID 1918965; note: nearly all actives have a fitted effect of over 55% in size; note: potency is the fitted concentration of half-maximal effect)
# Method in brief: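 Approved and investigational drugs from MIPE 4.0 were added by pin tool to 500 cells per well. After 48 hours at 37C, ATP-based CellTiter-Glo luminescence indicated remaining viability.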
# [17] = Quantitative High-Throughput drug screen in 47 multiple myeloma cell lines against the NCATS MIPE library collection: JJN3_DSMZ cell viability assay (AID 1918966; note: nearly all actives have a fitted effect of over 50% in size; note: potency is the fitted concentration of half-maximal effect)
# Method in brief: as §2
# [18] = Quantitative High-Throughput drug screen in 47 multiple myeloma cell lines against the NCATS MIPE library collection: JIM1_ECACC cell viability assay (AID 1918964; note: potency is the fitted concentration of half-maximal effect)
# Method in brief: as §2
# Chain of Phospholipid hydroperoxide glutathione peroxidase GPX4 (Homo sapiens) (P36969 whole entry, looked up): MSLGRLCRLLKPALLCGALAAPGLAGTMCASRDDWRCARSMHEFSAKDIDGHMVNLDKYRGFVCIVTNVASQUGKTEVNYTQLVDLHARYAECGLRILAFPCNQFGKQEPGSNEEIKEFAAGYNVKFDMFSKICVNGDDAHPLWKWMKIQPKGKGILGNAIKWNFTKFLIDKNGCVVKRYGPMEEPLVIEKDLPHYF
# Chain of Glutathione peroxidase 1 (Homo sapiens) (P07203 whole entry, looked up): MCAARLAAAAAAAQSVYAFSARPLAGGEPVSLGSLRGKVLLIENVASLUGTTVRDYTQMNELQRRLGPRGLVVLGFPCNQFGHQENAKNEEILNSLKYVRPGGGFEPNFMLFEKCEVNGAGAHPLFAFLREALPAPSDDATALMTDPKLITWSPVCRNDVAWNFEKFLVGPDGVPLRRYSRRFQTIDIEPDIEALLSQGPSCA
Structure (SMILES),Potency [1],Potency [2],Potency [3],outcome [4],outcome [5],Potency [6],Potency [7],Potency [8],Potency [9],Potency [10],Potency [11],Potency [12],Potency [13],Potency [14],Potency [15],Potency [16],Potency [17],Potency [18]
CCC1=C(C)CN(C(=O)NCCc2ccc(S(=O)(=O)NC(=O)NC3CCC(C)CC3)cc2)C1=O (stereo unspecified),inactive,inactive,inactive,inactive,inactive,inactive,inactive,inactive,inactive,inactive,inactive,inactive,inactive,inactive,inactive,inactive,inactive,–
COC(=O)N[C@H](C(=O)N[C@@H](Cc1ccccc1)[C@@H](O)CN(Cc1ccc(-c2ccccn2)cc1)NC(=O)[C@@H](NC(=O)OC)C(C)(C)C)C(C)(C)C,inactive,inactive,–,–,–,inactive,inactive,inactive,–,16600 nM (active),inactive,inactive,inactive,inactive,inactive,inactive,–,–
C=C(c1ccc(C(=O)O)cc1)c1cc2c(cc1C)C(C)(C)CCC2(C)C,inactive,6.31 µM (active) and inactive and 8.06 µM (active),inactive,inactive,inactive,–,–,inactive,–,inactive,–,inactive,inactive,–,–,–,inactive,–
NS(=O)(=O)c1cc(C(=O)O)c(NCc2ccco2)cc1Cl,inactive,inactive,–,–,–,inactive,inactive,inactive,–,inactive,–,inactive,inactive,–,inactive,–,–,inactive
Cc1nc2n(c(=O)c1CCN1CCC(c3noc4cc(F)ccc34)CC1)CCCC2,inactive,inactive,–,–,–,inactive,–,inactive,inactive,inactive,inactive,inactive,inactive,inactive,inactive,inactive,–,–
CCC[C@@H]1C[C@@H](C(=O)N[C@@H]([C@H]2O[C@H](SC)[C@H](O)[C@@H](O)[C@H]2O)[C@@H](C)O)N(C)C1,inactive,inactive,–,–,–,inactive,–,3320 nM (active),inactive,inactive,inactive,–,inactive,inactive,inactive,–,–,–
Cc1nc(-c2ccc(OCC(C)C)c(C#N)c2)sc1C(=O)O,inactive,inactive,–,–,–,inactive,inactive,inactive,inactive,inactive,inactive,–,inactive,–,inactive,–,–,inactive
COc1c(O)cc2c(c1O)[C@@H]1O[C@H](CO)[C@@H](O)[C@H](O)[C@H]1OC2=O,inactive,inactive,inactive,inactive,inactive,inactive,–,inactive,inactive,–,–,inactive,inactive,inactive,inactive,–,–,inactive
COc1ccc(C2(C#N)CCC(C(=O)O)CC2)cc1OC1CCCC1 (stereo unspecified),inactive,inactive,inactive,inactive,inactive,inactive,–,inactive,inactive,inactive,inactive,inactive,inactive,–,inactive,18700 nM (active),inactive,–
CC(C)[N+]1(C)[C@@H]2CC[C@H]1CC(OC(=O)C(CO)c1ccccc1)C2 (stereo partly specified),inactive,inactive,–,–,–,inactive,inactive,inactive,–,inactive,–,–,–,–,inactive,–,inactive,–
O=P(O)(O)C(O)(Cn1ccnc1)P(=O)(O)O,inactive,inactive,–,–,–,inactive,inactive,inactive,–,inactive,–,inactive,inactive,inactive,inactive,–,–,–
O=C1CCc2ccc(OCCCCN3CCN(c4cccc(Cl)c4Cl)CC3)cc2N1,inactive,inactive,–,–,–,inactive,23500 nM (active),inactive,inactive,23500 nM (active),–,–,–,–,14800 nM (active),–,18700 nM (active),inactive
CCN(CC)C(=S)SSC(=S)N(CC)CC,inactive,inactive,–,–,–,7.4 nM (active),11.8 nM (active),6.6 nM (active),37.2 nM (active),23.5 nM (active),–,–,–,–,1 nM (active),1 nM (active),16.6 nM (active),–
CN(C)CCc1c[nH]c2ccc(Cn3cncn3)cc12,inactive,inactive,–,–,–,inactive,inactive,inactive,–,inactive,–,–,–,–,inactive,1660 nM (active),–,–
COc1ccc2cc([C@H](C)C(=O)O)ccc2c1,inactive,inactive,inactive,–,inactive,inactive,–,inactive,inactive,inactive,inactive,inactive,inactive,29600 nM (active),–,inactive,–,inactive
Nc1nc(Cl)nc2c1ncn2[C@H]1C[C@H](O)[C@@H](CO)O1,inactive,inactive,–,–,–,3720 nM (active),235 nM (active),–,187 nM (active),–,–,–,–,1050 nM (active),526 nM (active),935 nM (active),–,2350 nM (active)
Cc1ccc(C)c(OCCCC(C)(C)C(=O)O)c1,inactive,inactive,–,–,–,inactive,16600 nM (active),–,–,inactive,–,–,–,–,–,20900 nM (active),inactive,–
Cc1nccn1CC1CCc2c(c3ccccc3n2C)C1=O (stereo unspecified),inactive,inactive,inactive,inactive,inactive,inactive,–,inactive,–,–,inactive,–,inactive,–,–,–,inactive,–
